# The full ranking holds about 2,900 compounds; the median of “NF-kB SEAP reporter activity, fold change vs agonist alone” is about 0.99, and the highest 2% start at about 2.6. The sample as a whole holds a higher share of the highest values than the screen did.
# Tests used:
# RAW-Dual [1] = test: NF-kB SEAP reporter activity, fold change vs agonist alone; higher = enhanced NF-kB activity; details: library stock concentration (final ~1000-fold dilution): 10 mM
# In short: (§1)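 RAW-Dual macrophages were seeded in DMEM at 50,000 cells/well in 384-well plates, given 50 nL of library stock by pin tool, and given a PRR agonist 1 h later. Plates were held at 37 °C, 5% CO2 for 20 hours, after which supernatant was read for IRF by QuantiLuc luminescence and for NF-κB by QuantiBlue absorbance at 620 nm. Reporter activity is expressed as fold change over wells that received agonist alone. A well was called cytotoxic when IncuCyte confluency fell below 70% of agonist controls in both mask sets.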
# RAW-Dual [2] = test: NF-kB SEAP reporter activity, fold change vs agonist alone; cytotoxicity flag (confluency mask): not cytotoxic; higher = enhanced NF-kB activity
# In short: as §1
# RAW-Dual [3] = test: NF-kB SEAP reporter activity, fold change vs agonist alone; cytotoxicity flag (confluency mask): cytotoxic (confluency <70% of control); higher = enhanced NF-kB activity
# In short: as §1
# [4] = cytotoxicity flag (confluency mask): not cytotoxic, agonist: Imiquimod (TLR7) […]
# [5] = cytotoxicity flag (confluency mask): not cytotoxic, agonist: MPLA (TLR4) […]
# [6] = agonist: ODN 1826 (TLR9) 0.5 ug/mL
# [7] = agonist: Pam2CSK4 (TLR2/6) 0.1 ug/mL
# [8] = agonist: Pam3CSK4 (TLR2/1) 0.1 ug/mL
# [9] = cytotoxicity flag (confluency mask): cytotoxic (confluency <70% of control), agonist: Imiquimod (TLR7) […]
# [10] = cytotoxicity flag (confluency mask): cytotoxic (confluency <70% of control), agonist: MPLA (TLR4) […]
smiles,measurement,setting,value
COC12C(COC(N)=O)C3=C(C(=O)C(C)=C(N)C3=O)N1CC1NC12 (configuration not stated),NF-kB SEAP reporter activity,RAW-Dual [1]; [4],1.82
same,NF-kB SEAP reporter activity,RAW-Dual [1]; [5],1.79
COC12C(COC(N)=O)C3=C(C(=O)C(C)=C(N)C3=O)N1CC1NC12 (configuration not stated) (library stock concentration (final ~1000-fold dilution): 10 mM),NF-kB SEAP reporter activity,RAW-Dual [2]; agonist: LPS (TLR4) 0.1 ug/mL,2.79
same,NF-kB SEAP reporter activity,RAW-Dual [2]; [6],2.71
same,NF-kB SEAP reporter activity,RAW-Dual [2]; [7],1.89
same,NF-kB SEAP reporter activity,RAW-Dual [2]; [8],3.31
CCN(CC)CCNC(=O)c1c(C)[nH]c(/C=C2/C(=O)Nc3ccc(-c4csc(-c5ccccc5)n4)cc32)c1C (library stock concentration (final ~1000-fold dilution): 10 mM),NF-kB SEAP reporter activity,RAW-Dual [3]; agonist: LPS (TLR4) 0.1 ug/mL,0.882
same,NF-kB SEAP reporter activity,RAW-Dual [3]; [6],0.397
same,NF-kB SEAP reporter activity,RAW-Dual [3]; [7],0.37
same,NF-kB SEAP reporter activity,RAW-Dual [3]; [8],0.645
CCN(CC)CCNC(=O)c1c(C)[nH]c(/C=C2/C(=O)Nc3ccc(-c4csc(-c5ccccc5)n4)cc32)c1C,NF-kB SEAP reporter activity,RAW-Dual [1]; [9],1.35
same,NF-kB SEAP reporter activity,RAW-Dual [1]; [10],1.55
COc1ccc(NC(=O)c2ccc(C(=N)N(C)C)cc2)c(C(=O)Nc2ccc(Cl)cn2)c1.O=C(O)/C=C\C(=O)O (library stock concentration (final ~1000-fold dilution): 10 mM),NF-kB SEAP reporter activity,RAW-Dual [2]; agonist: LPS (TLR4) 0.1 ug/mL,0.955
same,NF-kB SEAP reporter activity,RAW-Dual [2]; [6],0.994
same,NF-kB SEAP reporter activity,RAW-Dual [2]; [7],1.1
same,NF-kB SEAP reporter activity,RAW-Dual [2]; [8],1.06
COc1ccc(NC(=O)c2ccc(C(=N)N(C)C)cc2)c(C(=O)Nc2ccc(Cl)cn2)c1.O=C(O)/C=C\C(=O)O,NF-kB SEAP reporter activity,RAW-Dual [1]; [5],0.953
COc1cc2c(Oc3ccc4[nH]c(C)cc4c3F)ncnc2cc1OCCCN1CCCC1.O=C(O)/C=C\C(=O)O,NF-kB SEAP reporter activity,RAW-Dual [1]; [10],2.65
COc1cc2c(Oc3ccc4[nH]c(C)cc4c3F)ccnc2cc1OCC1(N)CC1.Cl.Cl (library stock concentration (final ~1000-fold dilution): 10 mM),NF-kB SEAP reporter activity,RAW-Dual [3]; agonist: LPS (TLR4) 0.1 ug/mL,1.7
same,NF-kB SEAP reporter activity,RAW-Dual [3]; [6],0.29
same,NF-kB SEAP reporter activity,RAW-Dual [3]; [7],1.17
same,NF-kB SEAP reporter activity,RAW-Dual [3]; [8],1.74
COc1cc2c(Oc3ccc4[nH]c(C)cc4c3F)ncnc2cc1OCCCN1CCCC1 (library stock concentration (final ~1000-fold dilution): 10 mM),NF-kB SEAP reporter activity,RAW-Dual [3]; agonist: LPS (TLR4) 0.1 ug/mL,0.671
same,NF-kB SEAP reporter activity,RAW-Dual [3]; [6],0.212
same,NF-kB SEAP reporter activity,RAW-Dual [3]; [7],1.03
same,NF-kB SEAP reporter activity,RAW-Dual [3]; [8],1.37
COc1cc2c(Oc3ccc4[nH]c(C)cc4c3F)ncnc2cc1OCCCN1CCCC1,NF-kB SEAP reporter activity,RAW-Dual [1]; [9],1.98
same,NF-kB SEAP reporter activity,RAW-Dual [1]; [10],1.96
COc1cc2c(Oc3ccc4[nH]c(C)cc4c3F)ncnc2cc1OCCCN1CCCC1.O=C(O)/C=C\C(=O)O (library stock concentration (final ~1000-fold dilution): 10 mM),NF-kB SEAP reporter activity,RAW-Dual [3]; agonist: LPS (TLR4) 0.1 ug/mL,2.81
same,NF-kB SEAP reporter activity,RAW-Dual [3]; [6],0.402
same,NF-kB SEAP reporter activity,RAW-Dual [3]; [7],1.61
same,NF-kB SEAP reporter activity,RAW-Dual [3]; [8],1.15
COc1cc2c(Oc3ccc4[nH]c(C)cc4c3F)ccnc2cc1OCC1(N)CC1.Cl.Cl,NF-kB SEAP reporter activity,RAW-Dual [1]; [9],1.53
same,NF-kB SEAP reporter activity,RAW-Dual [1]; [10],1.89
Cl.Nc1ccc(N=Nc2ccccc2)c(N)n1,NF-kB SEAP reporter activity,RAW-Dual [1]; [4],1.1
same,NF-kB SEAP reporter activity,RAW-Dual [1]; [5],1.08
Cl.Nc1ccc(N=Nc2ccccc2)c(N)n1 (library stock concentration (final ~1000-fold dilution): 10 mM),NF-kB SEAP reporter activity,RAW-Dual [2]; agonist: LPS (TLR4) 0.1 ug/mL,1.22
same,NF-kB SEAP reporter activity,RAW-Dual [2]; [6],0.928
same,NF-kB SEAP reporter activity,RAW-Dual [2]; [7],1.09
same,NF-kB SEAP reporter activity,RAW-Dual [2]; [8],0.933
Nc1nc(=O)n(C2CSC(CO)O2)cc1F (configuration not stated),NF-kB SEAP reporter activity,RAW-Dual [1]; [4],0.983
same,NF-kB SEAP reporter activity,RAW-Dual [1]; [5],1.14
Nc1nc(=O)n(C2CSC(CO)O2)cc1F (configuration not stated) (library stock concentration (final ~1000-fold dilution): 10 mM),NF-kB SEAP reporter activity,RAW-Dual [2]; agonist: LPS (TLR4) 0.1 ug/mL,0.99
same,NF-kB SEAP reporter activity,RAW-Dual [2]; [6],1.1
same,NF-kB SEAP reporter activity,RAW-Dual [2]; [7],1.1
same,NF-kB SEAP reporter activity,RAW-Dual [2]; [8],1.13
CCC(C)SSc1ncc[nH]1 (configuration not stated) (library stock concentration (final ~1000-fold dilution): 10 mM),NF-kB SEAP reporter activity,RAW-Dual [2]; agonist: LPS (TLR4) 0.1 ug/mL,4.74
same,NF-kB SEAP reporter activity,RAW-Dual [2]; [6],2.67
same,NF-kB SEAP reporter activity,RAW-Dual [2]; [7],1.44
same,NF-kB SEAP reporter activity,RAW-Dual [2]; [8],2.7
CCC(C)SSc1ncc[nH]1 (configuration not stated),NF-kB SEAP reporter activity,RAW-Dual [1]; [4],1.51
same,NF-kB SEAP reporter activity,RAW-Dual [1]; [5],1.85
